B2AR arrestin ag – beta-arrestin recruitment by human beta2-adrenergic receptor ligands; 44,000 tested, under 10 active; AID 1347077; Potency, µM (highest dose often 46.1 µM), actives largely listed as activators; HTLA Tango cells, beta-arrestin recruitment, luciferase luminescence, 18 h;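 note: potency is the fitted concentration of half-maximal effect; 0% = DMSO and full agonism = EC100 isoproterenol or metaproterenol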
Target sequence (P07550 whole entry, looked up): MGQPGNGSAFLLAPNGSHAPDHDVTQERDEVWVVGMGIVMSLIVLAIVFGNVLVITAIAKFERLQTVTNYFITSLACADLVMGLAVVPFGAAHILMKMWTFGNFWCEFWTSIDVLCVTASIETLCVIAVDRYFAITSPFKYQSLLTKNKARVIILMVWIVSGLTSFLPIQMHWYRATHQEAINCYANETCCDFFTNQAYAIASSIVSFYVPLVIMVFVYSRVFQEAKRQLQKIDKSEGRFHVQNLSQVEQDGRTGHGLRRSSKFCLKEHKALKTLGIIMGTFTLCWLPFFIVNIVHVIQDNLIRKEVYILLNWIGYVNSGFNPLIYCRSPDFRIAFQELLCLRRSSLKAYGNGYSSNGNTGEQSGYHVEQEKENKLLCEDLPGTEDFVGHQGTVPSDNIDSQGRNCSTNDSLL
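Receptor–beta-arrestin recruitment read by tTA-responsive luciferase: compound titrations (up to 46 µM) incubated 18 h with Tango cells, then luminescent substrate 15 min at room temperature. Concentration-response fits classified by r2, efficacy and activity.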
GPR32 ag – GPR32 (DRV1) agonism, beta-arrestin recruitment | hit rate 2.5% among 48,000 | AID 1346428 | CHO-K1 GPR32 beta-arrestin PathHunter luminescence, 90 min; zero percent set by DMSO-only wells | activation, % at 76.9 µM | O75388;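 active = activation of at least 60% and not above a set upper limit, about 1 call in 100 departs from these limits; inconclusive = activation of 40% to 60%, or above that upper limit; inactive = activation under 40%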; note: 0% is about no effect
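Cells are plated overnight, treated with compounds in DMSO for 90 minutes at 37 °C, and developed with PathHunter detection reagent for 1 hour before luminescence is read; signal reflects beta-arrestin binding to GPR32 in engineered CHO-K1 cells.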
NTMT1 inh – blocks human N-terminal methyltransferase 1 activity | AID 1645870 | hit rate 2.5% among 59,000 | NTMT1 MTase-Glo SAH luminescence, purified enzyme | Potency, µM (doses to about 114 µM), inactives show top-dose activity change, negative = inhibition, hits mostly inhibitors;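 note: potency is the fitted concentration of half-maximal effect; plate controls were DMSO vehicle for no effect and no enzyme for full effect; nearly all actives have a fitted effect of over 65% in size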
Target sequence (Q9BV86 whole entry, looked up): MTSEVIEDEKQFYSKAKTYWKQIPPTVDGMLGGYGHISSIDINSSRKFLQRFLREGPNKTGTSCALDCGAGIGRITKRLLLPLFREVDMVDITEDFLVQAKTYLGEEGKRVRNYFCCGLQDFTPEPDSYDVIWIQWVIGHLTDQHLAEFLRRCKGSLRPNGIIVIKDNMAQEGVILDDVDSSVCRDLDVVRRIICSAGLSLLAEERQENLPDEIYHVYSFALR
FH mod – Identification of activators of human fumarate hydratase by quantitative high-throughput screening. FH coupled MDH/diaphorase resazurin fluorescence, 15 min. Potency, µM (top dose mostly 79.9 µM), inactives show at the top dose activity change, negative = inhibition, actives largely listed as inhibitors. Fumarate hydratase, mitochondrial (Homo sapiens), P07954. hit rate 0.22% among 54,000; note: potency is the fitted concentration of half-maximal effect; % is set by controls: 0 for no effect and ±100 for the full control effect; the screen sought activators but most active calls are inhibition curves; nearly all actives have a fitted effect of over 45% in size
TSG101-PTAP inh – inhibitors of HIV-1 PTAP binding to human TSG101, validation; Potency, µM (doses to about 115 µM), hits mostly inhibitors; 44,000 tested, under 10 active; AID 1347069; Q99816; Fluorescence polarization, FITC-PTAP peptide/Tsg101, 20 min; note: potency is the fitted concentration of half-maximal effect; 0% is about no effect
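Fluorescence polarization: Tsg101 binding domain (10 uM final) in 10 mM HEPES pH 7.5, 0.15 M NaCl, 0.01% Tween 20, 3 mM EDTA, 0.1 mM TCEP; compounds pinned; FITC-PTAP peptide 50 nM final; 20 min, r.t.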
GALK inh – inhibits human galactokinase. P51570. recombinant GALK, Kinase-Glo ATP luminescence, 1 h. 44,000 tested, under 10 active. Potency, µM (titrated, usually from 57.5 µM), without a hit: at the highest dose activity, negative = inhibition, most hits filed as inhibitors;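 note: plate controls were full GALK reaction for no effect and reaction lacking GALK for full effect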
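Human GALK (5 nM) was incubated with 35 uM ATP and 100 uM galactose in 20 mM HEPES pH 8.0 with MgCl2, NaCl, DTT and BSA for 1 h at room temperature. Remaining ATP was measured by Kinase-Glo Plus luminescence.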
Starred values were filed as active, the others as inactive; i = inactive; ? = inconclusive; . = no result given; ! = not active in a repeat; [ ] = remark or other dose. This is a sample that favours compounds with a hit; in the whole collection about 3.7% have one here. Unless noted, calls come from the whole dose curve; as a rule, active = well fitted curve in the direction sought with a large enough effect; inconclusive = small, poorly fitted or top-dose-only effect, or another doubt; inactive = no such curve, though single readings can be large; an effect the other way counts as inactive or inconclusive.

SMILES	B2AR arrestin ag	GPR32 ag	NTMT1 inh	FH mod	TSG101-PTAP inh	GALK inh
COc1ccc(-n2c(C)c(C(C)=O)c3ccccc32)cc1	.	.	3.8%	.	.	.
OCc1cnc(SCc2ccccc2F)n1Cc1ccc(F)cc1	i	93.9*	-8.0%	6.2%	i	-2.3%
NC(=O)NN=Cc1ccc([N+](=O)[O-])o1	.	.	-23.5%[57.5 µM]	-1.8%[53.3 µM]	.	.
Cc1cccc(NC(=O)c2sc3nc4c(cc3c2N)CN(Cc2ccccc2)CC4)c1	i	-10.0	-10.8%	-0.5%	i	10.7%
CCc1ccc(NC(=O)Cn2nnc(-c3ccccc3N)n2)cc1	i	62.0*	2.4%	13.0%	i	3.5%
COc1cccc(CCc2ccccc2OCC(CN(C)C)OC(=O)CCC(=O)O)c1 (centres undefined)	.	94.8*	-15.7%[57.5 µM]	-2.8%[53.3 µM]	.	.
CCCC(O)c1nc2ccccc2n1CCCOc1ccc(Cl)cc1 (centres undefined)	i	68.1*	12.2%	-4.8%	i	0.8%
O=C1Nc2ccc(I)cc2C1=Cc1cc(Br)c(O)c(Br)c1	.	.	17.1µM*	?	.	.
COc1ccc(/C=C/C(=O)Nc2nc(-c3cccs3)ns2)cc1	i	14.1	5.2%	7.7%	i	6.8%
Cc1ccc(C(=O)NCC(c2cccs2)S(=O)(=O)c2cccs2)cc1C (centres undefined)	i	14.4	1.5%	?	i	-1.5%
COc1cc(O)c([C@H](CC(=O)N2CC(C)CC(C)C2)c2ccc3c(c2)OCO3)c(OC)c1 (some centres undefined)	.	.	6.4%	.	.	.
CSc1ccccc1-c1ccc(Nc2nc(-c3ccncc3)nc3ccccc23)cc1F	.	.	-0.9%[57.5 µM]	.	.	.
COc1cccc(Nc2nc3cc(C)ccc3nc2NS(=O)(=O)c2ccc(Cl)cc2)c1	i	29.1	14.3%	-5.9%	i	0.0%
CCOc1ccc2ncc3c(-c4cccc(OC)c4)nn(-c4ccccc4)c3c2c1	i	13.7	89.1µM*	0.9%	i	0.3%
CCOc1ccc(CNCc2c(C(=O)O)n(Cc3ccc(C)cc3)c3cc(C)ccc23)cc1	i	64.3*	15.8%	?	i	?
CCCCC1C(=O)N(c2ccccc2)N(c2ccc(O)cc2)C1=O (centres undefined)	.	108.6*	?	?	.	.
c1csc(CNc2ncnc3cc(-c4ccc5c(c4)OCO5)ccc23)c1	.	.	-27.2%	.	.	.
CC1=C(C(N)=O)C(c2cccc(O)c2)n2ncnc2N1 (centres undefined)	i	60.7*	5.1%	1.0%	i	-0.9%
Nc1ncnc2nc(-c3ccc(N4CCOCC4)nc3)cc(-c3cccc(Br)c3)c12	.	3.5	1.12µM*	3.0%	.	.
CC(C)=CCC/C(C)=C/CC/C(C)=C/CSc1ccccc1C(=O)O	.	.	50.1µM*	?	.	.
CCOc1ccccc1Nc1sc(C(=O)c2ccc(Cl)cc2)c(N)c1C#N	i	?	7.2%	4.0%	i	-1.3%
CCNC(=O)c1noc(-c2cc(Cl)c(O)cc2O)c1-c1ccc(OC)cc1	.	.	4.0%[57.5 µM]	0.3%	.	.
COc1ccccc1OC(C)C(=O)N1CCC(c2nc3ccccc3s2)CC1 (centres undefined)	i	84.8*	-6.1%	-21.3%	i	3.8%
COC(=O)c1ccc2c(c1)N(CC(=O)Nc1cccc(C(F)(F)F)c1)C(=O)c1ccccc1S2	i	107.4*	17.4%	1.3%	i	-0.9%
Cc1ccc2[nH]c(=O)c3cc(C(=O)NCc4cccc(Cl)c4)sc3c2c1	i	-11.5	?	?	i	0.7%
SMILES	B2AR arrestin ag	GPR32 ag	NTMT1 inh	FH mod	TSG101-PTAP inh	GALK inh
COc1ccc(-c2cc(C(C)=O)c(C)n2CCC(=O)Nc2cc(Cl)ccc2C)cc1	i	-21.4	89.1µM*	3.9%	i	0.5%
CC(=O)Nc1sc2c(c1-c1ccc(N[S+](C)(=O)[O-])cc1)CCNC2	.	.	-2.5%	.	.	.
CCc1c(C)nc2nncn2c1NCc1ccc(Cl)cc1	i	65.7*	1.8%	-0.6%	i	0.6%
O=C1CC(c2nc(-c3ccccc3)no2)CN1c1ccccc1 (centres undefined)	i	64.7*	3.2%	-26.8%	i	0.7%
Cc1cc(OCCCS(C)(=O)=O)cc(C)c1-c1cccc(COc2ccc3c(c2)OC[C@H]3CC(=O)O)c1	.	.	79.4µM*!	-20.4%[53.3 µM]	.	.
Oc1ccc2ccccc2c1SSc1c(O)ccc2ccccc12	.	50.0	8.91µM*!	35.5µM*!	.	.
COc1ccc(-c2noc(C3CC(=O)N(c4ccccc4)C3)n2)c(OC)c1 (centres undefined)	i	?	4.1%	-20.7%	i	0.1%
CCC(=O)N1c2ccccc2CC1C(=O)NCCCN1CCN(c2ccc(OC)cc2)CC1 (centres undefined)	i	11.2	-3.9%	-10.2%	i	-3.7%
CCN(CC)CCCC(C)Nc1c2ccc(Cl)cc2nc2ccc(OC)cc12 (centres undefined)	.	11.3	44.7µM*!	3.2%[53.3 µM]	.	.
Cc1nc2cccnc2n1C1CCN(S(C)(=O)=O)CC1	i	15.7	.	.	i	-1.3%
c1cncc(CNc2ncnc3ccc(-c4ccco4)cc23)c1	.	.	-2.1%	.	.	.
CC(C)(C)c1ccc(C(=O)Nc2onc3c2CCCC3)cc1	i	88.2*	-3.2%	?	i	0.3%
Cc1cccc(-c2ccc3ncnc(NCc4cc(C)cs4)c3c2)c1	.	.	-1.7%	.	.	.
COc1ccc(OC)c(S(=O)(=O)N2CCC(n3c(C)nc4cccnc43)CC2)c1	i	64.7*	.	.	i	0.7%
CC(C(=O)Nc1cc(C#N)ccc1CCCC(=O)O)c1ccc(F)c2ccccc12 (centres undefined)	.	.	15.7%[57.5 µM]	-4.3%	.	.
CC(=O)N1c2ccc(S(=O)(=O)NCC3CCC(C(=O)Nc4ccc(C)cc4)CC3)cc2CC1C (centres undefined)	i	1.6	5.4%	?	i	0.6%
Cc1cccc(C(=O)Nc2nnc(S(=O)(=O)N3CCOCC3)s2)c1	i	?	4.7%	-7.9%	i	-8.8%

Screening data deposited in PubChem by National Center for Advancing Translational Sciences (NCATS).
